Results published in PubChem BioAssay (NCATS).
Active and inactive are the calls of the source. The call rests on the fitted dose curve; in most records, active means well fitted curve in the direction sought with a large enough effect; inconclusive means small, poorly fitted or top-dose-only effect, or another doubt; inactive means no such curve, though single readings can be large or run the other way.

What follows are compounds tested against Thyrotropin receptor (Homo sapiens) (UniProt P16473) (assay: qHTS Assay for Antagonists of the Thyroid Stimulating Hormone Receptor (AID 488980)). Conditions: TSHR-expressing cells, cAMP antagonist read-out; series mostly up to 57.5 µM.
Thyrotropin receptor (Homo sapiens), sequence (P16473 whole entry, looked up): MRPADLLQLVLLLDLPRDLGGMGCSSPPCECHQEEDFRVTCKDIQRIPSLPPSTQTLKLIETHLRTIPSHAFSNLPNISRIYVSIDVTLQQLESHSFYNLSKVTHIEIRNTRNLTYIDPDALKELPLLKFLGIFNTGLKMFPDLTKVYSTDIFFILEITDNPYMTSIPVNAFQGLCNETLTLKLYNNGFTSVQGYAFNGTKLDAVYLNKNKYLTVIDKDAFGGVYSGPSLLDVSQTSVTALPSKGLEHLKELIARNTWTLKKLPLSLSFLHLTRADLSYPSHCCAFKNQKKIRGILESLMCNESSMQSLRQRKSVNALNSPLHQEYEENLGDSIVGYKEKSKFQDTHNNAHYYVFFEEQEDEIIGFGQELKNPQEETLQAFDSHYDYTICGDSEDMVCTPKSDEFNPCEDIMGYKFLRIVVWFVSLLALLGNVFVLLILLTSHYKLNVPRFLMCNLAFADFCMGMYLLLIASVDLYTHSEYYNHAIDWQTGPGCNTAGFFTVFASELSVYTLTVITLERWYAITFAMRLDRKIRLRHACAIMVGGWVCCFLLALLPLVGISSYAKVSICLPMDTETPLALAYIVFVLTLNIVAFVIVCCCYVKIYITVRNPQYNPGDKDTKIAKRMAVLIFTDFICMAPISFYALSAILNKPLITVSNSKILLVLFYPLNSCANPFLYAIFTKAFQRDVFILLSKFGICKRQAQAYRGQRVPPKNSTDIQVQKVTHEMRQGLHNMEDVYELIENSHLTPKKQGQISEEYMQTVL
Text: TSH is an alpha/beta heterodimeric glycoprotein hormone secreted from the anterior pituitary gland which belongs to the glycoprotein hormone family. The actions of TSH are mediated by a seven-transmembrane receptor, which upon TSH binding couples preferentially to the G-alpha (s) protein (Gs), resulting in activation of adenylate cyclase and increase in cyclic adenosine 3', 5' monophosphate (cAMP). The TSH receptor (THSR) is mainly expressed in thyroid follicular cells and regulates their growth and function. This cell based assay was conducted on a TSHR transfected HEK 293 cell line, measuring cAMP stimulation using antibody-based Homogeneous Time Resolved Fluorescence (HTRF).
Our goal is to identify small molecules that will inhibit (antagonize) the thyroid-stimulating hormone receptor (TSHR), a member of the 7 transmembrane-spanning receptor (7TMR) family of cell surface receptors. TSHR-mediated hyperthyroidism is important in thyroid pathology. The development of small molecule antagonists of TSHR may lead to therapeutic approaches for TSHR-mediated hyperthyroidism caused by constitutively activating mutations or stimulating auto-antibodies associated with Graves' disease. Graves' disease is the leading cause of hyperthyroidism and is caused by autoantibodies that stimulate TSHR (TsAbs) causing thyroid growth and unregulated overproduction of thyroid hormones and existing treatments have liabilities (agranulocytosis). In addition, TSHRs are known to be expressed in multiple extrathyroidal tissues including bone, brain, kidney, testis, fat and cells of the immune system but the role of the TSHR in these tissues is not clear. Therefore, TSHR antagonists/inverse agonists could be used as probes of extrathyroidal TSHR function. Finally, TSHR inverse agonists, which are a subclass of antagonists that inhibit agonist-independent (or basal or constitutive) TSHR signaling, could be used to inhibit TSH-independent signaling in patients with recurrent or metastatic thyroid cancer who are receiving thyroid hormone to suppress TSH.
An anti cAMP antibody contains a fluorescent cryptate tag (excitation 337 nm; emission 620 nm) and the acceptor is cAMP-d2 (excitation 620 nm; emission 665 nm). When antibody and cAMP-d2 interact and are excited by a 337 nm light, a FRET occurs resulting in emission at 665 nm. The assay is competition between cAMP-d2 and cAMP (from the cell lysate). The homogeneous protocol allows for one step dispense after stimulation that is automation friendly.
Step, Parameter, Value, Description
1, Cells, 3 uL, 2000 TSHR freshly harvested cells/well 1536 TC treated White solid bottom plate (Cells resuspended in 10 mM HEPES buffered HBSS and 70 uM RO 20-1724)
2, Compound, 23 nL, Libraries and controls
3, Compound, 1 uL, EC80 TSH (4 nM final)
5, Reagent, 2 uL, cAMP antibody diluted 1:20 in lysis buffer
6, Time, 30 minutes, Room temperature
7, Detector, HTRF settings, Viewlux
`Nc1ncnc2c1ncn2[C@@H]1O[C@H](COP(=O)(O)CP(=O)(O)OP(=O)(O)O)[C@H](O)[C@H]1O` was tested, and the outcome was “inactive”.
In the case of `CCN(CC)C(=O)N[C@@H]1C[C@@H]2c3cccc4[nH]cc(c34)C[C@H]2N(C)C1`, the outcome is reported as “inactive”.
`C[N+]1(C)C2CC(OC(=O)C(CO)c3ccccc3)CC1C1OC12` (stereo not given) was tested, and the outcome was “inactive”.
In the case of `Oc1ccc2c3c1O[C@H]1[C@@H](O)CC[C@@]4(O)C(C2)N(CC2CCC2)CCC314` (stereo not given in full), the outcome is reported as “inactive”.
`C[C@]12CC[C@H]3[C@@H](CCC4C[C@H](O)CC[C@@]43C)[C@@H]1CC[C@@H]2O` (stereo not given in full) was tested, and the outcome was “inactive”.
With `O=C(O)C1C2CCC(O2)C1C(=O)O` (stereo not given) the outcome was “inactive”.
With `CCNC(=O)[C@H]1O[C@@H](n2cnc3c(N)ncnc32)[C@H](O)[C@H]1O` the outcome was “inactive”.
With `COc1cc(C=C(C#N)C#N)cc(O)c1O` the outcome was “inactive”.
For `COc1ccc2c(c1O)-c1cccc3c1C(C2)N(C)CC3` (stereo not given), the outcome was “inactive”.
For `C/C=C(/C)C(=O)O[C@H]1C(C)=C2C([C@@H]1OC(=O)CCCCCCC)[C@@](C)(OC(C)=O)C[C@@H](OC(=O)CCC)[C@@]1(O)[C@H]2OC(=O)[C@@]1(C)O` (stereo not given in full), the outcome was “inactive”.
With `Oc1cc2c(cc1O)[C@H]1c3ccccc3CNC1CC2` (stereo not given in full) the outcome was “inactive”.
For `C[C@@H]1O[C@@H](O[C@H]2C[C@@H](O)[C@]3(CO)[C@H]4[C@H](O)C[C@]5(C)[C@@H]([C@@H]6COC(=O)C6)CC[C@]5(O)[C@@H]4CC[C@]3(O)C2)[C@H](O)[C@H](O)[C@H]1O`, the outcome was “inactive”.
With `CC(C)(O)C1C2OC(=O)C1[C@]1(O)C[C@H]3O[C@]34C(=O)O[C@H]2[C@]14C` (stereo not given in full) (tested in a mixture with another compound) the outcome was “inactive”.
`CCCN1CCc2cc(O)cc3c2C1Cc1ccc(O)c(O)c1-3` (stereo not given) was tested, and the outcome was “inactive”.
`C=CCN1CCc2cccc3c2C1Cc1ccc(O)c(O)c1-3` (stereo not given) was tested, and the outcome was “inactive”.
With `NNCc1cccc(O)c1` the outcome was “inactive”.
`C[C@]12CC[C@H](OS(=O)(=O)O)CC1=CCC1C2CC[C@]2(C)C(=O)CC[C@@H]12` (stereo not given in full) was tested, and the outcome was “inactive”.
In the case of `CCCC[N+]1(C)C2CC(OC(=O)C(CO)c3ccccc3)CC1C1OC12` (stereo not given), the outcome is reported as “inactive”.
With `N#CC(=Cc1ccc(O)c(O)c1)C(N)=S` the outcome was “inactive”.
With `COc1cc(C[C@@H](C)N)c(OC)cc1I` the outcome was “inactive”.
`CC1Cc2cc3c(cc2C(c2ccc(N)cc2)=NN1)OCO3` (stereo not given) was tested, and the outcome was “inactive”.
`CCN1C[C@]2(C)CC[C@H](O)[C@@]34[C@@H]5C[C@@H]6[C@@H](OC)C[C@@](O)(C5[C@H]6O)[C@@H](C[C@@H]23)[C@@H]14` was tested, and the outcome was “inactive”.
In the case of `C[C@H]1C2Cc3ccc(O)cc3[C@]1(C)CCN2CC1CC1`, the outcome is reported as “inactive”.
In the case of `CCC(CO)NC(=O)[C@@H]1C=C2c3cccc4[nH]cc(c34)C[C@H]2N(C)C1` (stereo not given in full), the outcome is reported as “inactive”.
With `CCCN(CCC)[C@@H]1CCc2c(F)ccc(O)c2C1` the outcome was “inactive”.
In the case of `CCCN1CCC[C@@H]2Cc3n[nH]cc3C[C@H]21`, the outcome is reported as “inactive”.
`C[C@H]1OC[C@@H](C[N+](C)(C)C)O1` was tested, and the outcome was “inactive”.
In the case of `C=CCN1CC[C@@]2(C)c3cc(O)ccc3CC1[C@@H]2C`, the outcome is reported as “inactive”.
`COC(=O)C(N)CCCN=C(N)N[N+](=O)[O-]` (stereo not given) was tested, and the outcome was “inactive”.
With `CN1C[C@@H](CS(=O)(=O)N(C)C)C[C@@H]2c3cccc4c3c(cn4C)C[C@H]21` the outcome was “inactive”.
With `C#CCN(C)C(C)Cc1ccccc1` (stereo not given) the outcome was “inactive”.
With `CCCN1CCC[C@@H](c2cccc(C#N)c2)C1` the outcome was “inactive”.
In the case of `CCCN1CCc2cccc3c2C1Cc1ccc(O)c(O)c1-3` (stereo not given), the outcome is reported as “inactive”.
For `CCCCN1C2CCC1CC(OC(c1ccc(F)cc1)c1ccc(F)cc1)C2` (stereo not given), the outcome was “inactive”.
For `C[C@]12CC[C@H](O)CC1=CCC1C2CC[C@]2(C)C(=O)CC[C@@H]12` (stereo not given in full), the outcome was “inactive”.
With `CCCN(CCC)C(=O)Cc1c(-c2ccc(Cl)cc2)nc2c(Cl)cc(Cl)cn12` the outcome was “inactive”.
For `O=C(OC1CCN(CCCl)CC1)C(c1ccccc1)c1ccccc1`, the outcome was “inactive”.
For `C[C@]12CC[C@@H](O)CC1CCC1C2CC[C@]2(C)C(=O)CC[C@@H]12` (stereo not given in full), the outcome was “inactive”.
For `NC(Cn1ccc(=O)[nH]c1=O)C(=O)O` (stereo not given), the outcome was “inactive”.
For `COc1ccc2c3c1O[C@H]1C(=O)CC[C@@]4(O)C(C2)N(CC2CC2)CCC314` (stereo not given in full), the outcome was “inactive”.
